# Bioassay records from PubChem BioAssay.
# HEK293 tox: kills HEK 293 cells; Potency, µM (doses to about 115 µM), without a hit: at the top dose activity change, negative = cytotoxicity, usual class: inhibitors; hit rate 6.6% among 94,000; HEK 293 viability, ATP luminescence (CellTiter-Glo), 48-72 h; further: nearly all actives have a fitted effect of over 60% in size
#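 CellTiter-Glo luminescence (cellular ATP) was read after 48 or 72 hr of compound exposure at 37 degree Celsius. Cells were HEK 293 plated at 250 cells/well.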
# 3T3 cytotox: cytotoxic compounds in NIH 3T3 cells; AID 1345082; Potency, µM (titrated, usually from 96.7 µM), for inactives: at the top dose activity change, negative = cytotoxicity, actives largely listed as inhibitors; NIH 3T3 viability, CellTiter-Glo ATP luminescence, 48-72 h; hit rate 4.3% among 94,000; further: nearly all actives have a fitted effect of over 55% in size
#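 Cells were seeded at 400 per well, treated with pin-transferred compound, and kept 48 or 72 hr at 37 °C before CellTiter-Glo addition and luminescence imaging of cellular ATP.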
# FLuc inh: Photinus pyralis luciferase inhibition. Potency, µM (top dose mostly 115 µM), usual class: inhibitors. hit rate 2.5% among 76,000. purified P. pyralis luciferase, luminescence, biochemical; further: nearly all actives have a fitted effect of over 65% in size
#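 Biochemical qHTS: compound (6-point titration) added to 10uM D-luciferin plus 10uM ATP in Tris acetate pH 7.5 buffer with Mg, Tween-20 and BSA, then purified enzyme at 10nM; light output imaged.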
# hNpr1 antagonist: antagonists of human natriuretic peptide receptor Npr1; P16066; HEK293 hNpr1 GloSensor cGMP, ANP-stimulated luminescence; Potency, µM (doses to about 46.3 µM), inactives show at the highest dose activity change, negative = inhibition, usual class: inhibitors; hit rate 1.6% among 76,000; AID 1347048; calls by dose curve; further: nearly all actives have a fitted effect of over 60% in size
# Target sequence (P16066 whole entry, looked up): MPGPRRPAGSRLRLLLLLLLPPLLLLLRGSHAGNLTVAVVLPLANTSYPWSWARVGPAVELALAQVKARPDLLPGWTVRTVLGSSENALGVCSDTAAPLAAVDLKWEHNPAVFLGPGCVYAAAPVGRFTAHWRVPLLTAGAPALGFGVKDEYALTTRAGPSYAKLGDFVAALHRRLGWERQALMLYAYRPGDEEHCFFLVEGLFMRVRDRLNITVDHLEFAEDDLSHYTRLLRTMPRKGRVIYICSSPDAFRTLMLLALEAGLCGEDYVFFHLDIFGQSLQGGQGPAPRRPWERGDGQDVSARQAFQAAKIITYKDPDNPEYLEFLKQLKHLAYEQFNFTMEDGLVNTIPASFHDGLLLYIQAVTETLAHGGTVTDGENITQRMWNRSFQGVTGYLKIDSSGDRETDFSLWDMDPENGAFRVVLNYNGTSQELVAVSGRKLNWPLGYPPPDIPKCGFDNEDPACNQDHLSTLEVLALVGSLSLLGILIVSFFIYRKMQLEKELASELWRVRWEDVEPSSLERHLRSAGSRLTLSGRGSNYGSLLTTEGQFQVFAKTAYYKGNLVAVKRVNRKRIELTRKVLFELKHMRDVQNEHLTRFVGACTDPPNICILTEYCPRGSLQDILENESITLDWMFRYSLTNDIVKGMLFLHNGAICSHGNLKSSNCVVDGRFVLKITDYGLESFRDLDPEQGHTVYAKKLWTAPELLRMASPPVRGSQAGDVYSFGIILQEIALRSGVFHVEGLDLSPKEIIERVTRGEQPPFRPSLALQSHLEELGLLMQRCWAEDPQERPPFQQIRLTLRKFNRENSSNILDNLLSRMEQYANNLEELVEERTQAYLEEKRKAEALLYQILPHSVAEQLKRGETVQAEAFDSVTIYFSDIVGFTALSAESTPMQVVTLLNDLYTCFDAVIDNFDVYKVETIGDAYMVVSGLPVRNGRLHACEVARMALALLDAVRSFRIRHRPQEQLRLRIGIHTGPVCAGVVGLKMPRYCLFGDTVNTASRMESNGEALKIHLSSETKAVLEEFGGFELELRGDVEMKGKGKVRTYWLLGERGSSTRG
#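 HEK293 cells stably expressing human Npr1 and cGMP GloSensor pGS-40F, loaded 2 h with 2% GloSensor reagent, given compound 30 min at room temperature. Luminescence read before and 20 min after 0.1 nM hNppA.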
# Numbers without * were called inactive; i = inactive; ? = inconclusive; nt = not tested or not shown; ! = not confirmed by another sample; [ ] = another dose, or the depositor's remark. The list is not random: actives were taken first. Their share in the collection is about 11%. Unless noted, the call rests on the fitted dose curve; in most records, active means well fitted curve in the direction sought with a large enough effect; inconclusive means small, poorly fitted or top-dose-only effect, or another doubt; inactive means no such curve, though single readings can be large; an effect the other way counts as inactive or inconclusive. On the % scale 0 is the no-effect control and ±100 the full control effect; potency means the concentration at half of the fitted maximal effect.
SMILES,HEK293 tox,3T3 cytotox,FLuc inh,hNpr1 antagonist
CCCN(C)C(=O)Cc1ccc(N(Cc2ccc(F)cc2)C(=O)c2ccco2)cc1,?,?,i,-12%
O=C1COCC2(CN(Cc3ccsc3)C2)CN1Cc1cccc(OC(F)(F)F)c1,63µM*,45µM*,i,-19%[70.6 µM]
O=C(CCc1ccc2c(c1)CN(C(=O)C1COc3ccccc3O1)CCO2)N1CCOCC1 (stereo unspecified),-14%,?,nt,nt
COc1cccc(S(=O)(=O)N2CCCN(C(=O)C3CC3)C(c3ccccc3)CC(=O)NCC2)c1 (stereo unspecified),-13%,-15%,i,-2%
COc1ccccc1-c1cc2[nH]ccc2c(C(=O)NCc2c(C)cc(C)[nH]c2=O)n1,?,?,i,-4%[70.6 µM]
O=C(C1CCN(c2nccc(Nc3ccccc3Cl)n2)CC1)N1CCN(Cc2ccccc2)CC1,?,32µM*,nt,nt
CS(=O)(=O)N1CCC(OC2CCN(C(=O)Nc3cc(F)ccc3F)CC2)CC1,?,-24%,i,-25%
O=C(NC[C@H]1Cn2c(-c3ccc4c(c3)OCO4)cnc2CO1)Nc1ccccc1,?,?,?,-26%[70.6 µM]
CC(=O)N1CC2(CCCN(Cc3ccc(Cl)cc3)C2)Cc2ccccc21 (stereo unspecified),?,-19%,nt,nt
Cc1ccc(-c2noc([C@@H]3Cc4nc[nH]c4CN3Cc3ccc(N(C)C)cc3)n2)cc1,89µM*,100µM*,?,?
CN(C(=O)Cc1ccc(F)cc1)C1CCCc2ccccc21 (stereo unspecified),100µM*,-24%[138 µM],i,0%[70.6 µM]
O=C(c1ccccc1Cl)N1CCCC(C(=O)N2CCCC(c3nc4ncccc4[nH]3)C2)C1 (stereo unspecified),1%,-12%,nt,nt
O=C1Nc2ccc(-c3cccc(C(F)(F)F)c3)cc2C(=O)N2CCN(C(=O)c3cccs3)C[C@H]12,22µM*,45µM*,i,-22%
Cc1cc(CNC(=O)c2cccc(F)c2F)c2[nH]c(C)c(C)c2c1,35µM*,?,i,5%
COCCNC[C@@H]1C=C(C)[C@H](Cc2nnc(-c3ccc(OC)cc3)o2)C[C@H]1C(C)C,28µM*,28µM*,i,1%[70.6 µM]
COCC(=O)N[C@H]1C[C@@H](Cc2cc(CN(C)c3ccccc3)on2)C1(C)C,45µM*,?,i,-17%[70.6 µM]
O=C(O)CCn1ncc2cc(OCC3CCN(C(=O)Oc4ccccc4)CC3)ccc21,-3%[172 µM],28µM*,i,nt
CC1=C[C@@H](CNC(=O)C2CCCCC2)[C@H](C(C)C)C[C@H]1Cc1nc2c(C)cccc2[nH]1,?,25µM*,i,-19%[70.6 µM]
CN1[C@@H](CCC(=O)NCc2ccccc2)CNC(=O)[C@@H]2[C@H]1CCN2Cc1ccc(O)cc1,-4%,-9%,i,-1%
Cc1cccc2nc(CNC(=O)c3cc(COc4ccc(F)cc4F)on3)cn12,?,32µM*,i,4%
COc1ccc(CN2C(=O)[C@@H]3C[C@@H](CN3Cc3ccccc3C)Oc3ccccc32)cc1,71µM*,?,i,-30%[70.6 µM]
CCCNc1cc(N2CCC(CCC(=O)NCC)CC2)ncn1,i,-7%,i,-14%
Nc1nc(C2CC(N)C2)cc(N2CC(c3nc4ccccc4[nH]3)C2)n1 (stereo unspecified),-13%,-4%,i,5%
COc1cc(OC)cc(-c2onc(C)c2C(=O)NCCC(c2ccccc2)c2ccccc2)c1,40µM*,?,i,-3%
COc1ccccc1CN1CCn2c(nn(-c3ccc([N+](=O)[O-])cc3)c2=O)C1,?,?,i,?
SMILES,HEK293 tox,3T3 cytotox,FLuc inh,hNpr1 antagonist
O=C(Cc1cccc(Cl)c1)NC1CCCN(c2ccc3nnc(C4CC4)n3n2)C1 (stereo unspecified),-14%,-25%,nt,nt
Cn1ncc2c(C(=O)N3CCN(Cc4ccccc4)CC3)cc(-c3ccc(Cl)cc3Cl)nc21,40µM*,?,nt,nt
Cc1cc2ncc(C(=O)NC3CCCCC3)cn2n1,-7%[172 µM],-11%[138 µM],nt,nt
Cc1noc2c(N3CCNC(=O)C3)cc(-c3cccs3)nc12,?,32µM*,i,4%[70.6 µM]
O=C(NCc1ccccc1)C1CCCN1c1nccc(Nc2ccccc2F)n1 (stereo unspecified),?,-32%,nt,nt
COc1ccc(-n2c(=O)c(C(=O)NC3CCCCC3)nc3cccnc32)cc1,-8%,-16%,nt,nt
Cc1cc(OCCN(C)C)c(C)c2c1CC[C@@H]([C@H](C)C(=O)NCc1cccs1)C2,56µM*,63µM*,i,5%[70.6 µM]
O=C(C1CCCN(Cc2cccc(-c3cccs3)c2)C1)N1CCOCC1 (stereo unspecified),?,-24%,nt,nt
CN1CCN(Cc2ccc(Nc3ncc(-c4cncnc4)c4c3OCC4)cc2)CC1,?,?,i,-2%[70.6 µM]
CCOC(=O)[C@H]1[C@@H](O)C(=O)NC12CCN(C(=O)c1csc(-c3cccs3)n1)CC2,-31%,?,nt,nt
Cc1noc(C)c1-c1cc2cc(CN(C)C)oc2c(N2CCN(c3ccccn3)CC2)n1,45µM*,35µM*,i,-2%[70.6 µM]
Cc1ccccc1NC(=O)Cc1c[nH]c2ncc(-c3cnn(C)c3)cc12,?,22µM*,i,0%[70.6 µM]
O=C(C1CCC1)N1CCC(c2nc(-c3ccc4nc[nH]c4c3)no2)CC1,?,?,i,-2%
Cc1ccc2nc3n(c2c1)[C@@H](CNCc1ccccc1)COC3,?,?,i,?
O=C(CCc1ccccc1)NCc1nnc2ccc(-c3ccccc3)nn12,-2%,-11%,i,4%
O=C(Cc1ccsc1)N1CCCN(c2cc(-c3ccc(Cl)cc3)[nH]n2)CC1,?,?,i,?
Cc1ccc(CN2CCCC3(Cc4ccccc4CNC3=O)C2)cc1 (stereo unspecified),-21%,-13%,nt,nt
COCCC(=O)N1CC(Oc2ccc(-c3noc(-c4ccccc4)n3)cc2)C1,22µM*,?,13µM*,20µM*
O=C(N[C@H]1C[C@H]2C(=O)Nc3ccc(-c4cccs4)cc3C(=O)N2C1)c1ccccc1,32µM*,?,i,?
Cc1ccc(NC(=O)Cn2nc3n(c2=O)CCCC3)cc1Cl,11%,-6%,i,1%
O=C(Cc1ccc(N(Cc2ccccc2)C(=O)c2ccco2)cc1)NCC1CCCO1 (stereo unspecified),-3%,-8%,i,2%
CSCCNC(=O)C1CCN(c2nccc(Nc3ccccc3Cl)n2)CC1,?,35µM*,nt,nt
O=C1c2cc(N3CCOCC3)nc(-c3ccc(F)cc3)c2CN1CC1CC1,100µM*,?,i,-20%[70.6 µM]
CC1=C[C@@H](CNC(=O)c2ccnc(Cl)c2)[C@H](C(C)C)C[C@H]1Cc1nc2ccc(C)cc2[nH]1,?,18µM*,i,?
